This passage reports manual score results from PubChem BioAssay AID623868 (Vanderbilt High Throughput Screening Facility, 2012).

SMILES strings stand for the structures. The whole screen tested about 2,100 compounds, of which about 760 (36%) were called active.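 The calls were made as follows: active = thallium-flux fluorescence traces judged by eye to show enhanced or reduced glutamate response, manual score 1 or -1, so both directions (some results past the limit were not filed as active); inactive = the rest, including fluorescent or raised-baseline compounds.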 These entries were drawn from the full list.

This experiment can be described thus: non-GIRK thallium flux modulation in mGlu8 cells, confirmation, counter-screen for GIRK activator project, cell-based, HEK-293 rmGlu8, no GIRK (AID 623868).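 Also: extra codes mark interference with 3 for fluorescent and 4 for baseline rise.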 The note with it: thallium flux fluorescence, at 10 µM, actives lie on both sides, codes: 1 enhancer, -1 blocker, 0 none, thallium stimulus containing EC20 glutamate.
As to `CSc1cccc(NC(=O)COc2ccccc2)c1`, the manual score is 0 (inactive).
For `CCCN(CCC)CCCOC(=O)c1ccc(Cl)cc1Cl`, the manual score was 0 (inactive).
Consider `Fc1ccc(NC(=S)N/N=C/c2cccc(Br)c2)c(F)c1`, for which the manual score is 1 (active).
With `N#Cc1nc(COc2ccccc2)oc1N1CCN(c2cccc(Cl)c2)CC1`, the manual score was 0 (inactive).
Turning to `Brc1ccccc1-c1nnc2sc(-c3ccc4c(c3)OCCO4)nn12`, the manual score was -1 (active).
Consider `COC(=O)c1sccc1NC(=O)CSc1ccccc1NS(=O)(=O)c1ccccc1Cl`, for which the manual score was 1 (active).
Turning to `CC(/C=C/c1ccccc1)=N/NC(=O)c1cc([N+](=O)[O-])cc([N+](=O)[O-])c1`, the manual score was 0 (inactive).
For `O=C(NCc1ccc2c(c1)OCO2)C1CCN(Cc2cnn(-c3ccccc3)c2-n2cccc2)CC1`, the manual score is 0 (inactive).
The value for `COc1cc(OC)c(NC(=O)CCNC(=O)Cn2cnc3ccccc3c2=O)cc1Cl` was 0 (inactive); that for `S=C1CCSc2ccc(Cl)cc2N1` was 1 (active).
The same measure for `COc1ccc2nc(/N=C/c3c(C)[nH]n(-c4ccc(C)cc4)c3=O)sc2c1`: 1 (active); for `COc1ccccc1NC(=O)c1cc(C(=O)Nc2ccccc2OC)cc(N2C(=O)CCC2=O)c1`: 0 (inactive); for `COc1cccc(NC(=O)NCCCSC2CCCCC2)c1`: 0 (inactive).
In the case of `CCOc1ccccc1C(=O)N1c2ccccc2Sc2ccccc21`, the manual score is 0 (inactive).
With `N=C1/C(=C/c2cccs2)C(=O)N=C2SN=C(SCc3ccccc3)N12`, the manual score was 1 (active).
As for `O=C(NC(=S)NCC1COc2ccccc2O1)c1ccccc1` (centres undefined), the manual score is 0 (inactive).
As for `COc1cc(OC)c2nc(C)c3c(c2c1)N(c1ccc(O)cc1)CC3`, the manual score is 0 (inactive).
Regarding `CC(=O)Nc1ccc(C(=O)CSc2nc3ccc(C)cc3[nH]2)cc1`, the manual score is 0 (inactive).
`Cc1cccc(OCc2nnc(SCC(=O)N3CCc4ccccc43)n2C)c1`: the manual score was 0 (inactive).
`COc1ccc(Cn2nnnc2C(c2ccc(F)cc2)N2CCN(C3CCCC3)CC2)cc1` (centres undefined): the manual score is 0 (inactive).
As to `CCn1c(O)c(N=NC2=NC(=O)CS2)c2cc(C)ccc21`, the manual score is 1 (active).
On to `CCCC(=O)Nc1ccc(NC(=O)C23CC4CC(CC(C4)C2)C3)cn1`, for which the manual score was 0 (inactive).
The value for `CCOC(=O)C(Cc1ccccc1)NC(=O)Cn1nnc(-c2ccccc2)n1` (centres undefined) was 0 (inactive).
`CN(C1CCCCC1)S(=O)(=O)c1ccc(NC(=S)NC(=O)c2cccs2)cc1`: the manual score is 1 (active).
The same measure for `CCn1nc(C(=O)OCC(=O)c2c[nH]c3ccccc23)c2ccccc2c1=O`: -1 (active).
Turning to `COCCCN(C(=S)Nc1cccc(Cl)c1)C(C)c1ccncc1` (centres undefined), the manual score is 0 (inactive).
Take `O=C(NC(=S)N1CCN(c2c(Cl)cccc2[N+](=O)[O-])CC1)c1cccs1`: the manual score was 1 (active).
For the molecule `O=C(c1ccccc1)N1CCCc2ccccc21`, the manual score is 0 (inactive).
Regarding `Clc1ccc2c(c1)C(N1CCNCC1)Cc1ccccc1S2` (centres undefined), the manual score was 0 (inactive).
In the case of `COC(=O)c1ccc(CSc2nnc(Nc3ccccc3OC)s2)o1`, the manual score was 0 (inactive).
As for `Cc1ccc(C(=O)Nc2cnc3ccccn3c2=O)cc1`, the manual score is 0 (inactive).
With `Oc1ccccc1CNc1ccc(Br)cn1`, the manual score is 0 (inactive).
On to `CN1CCN(C(=S)NC(=O)/C=C/c2cccc3ccccc23)CC1`, for which the manual score is 0 (inactive).
Turning to `COc1cc(/C=C(\C#N)C(=O)Nc2cccnc2)ccc1OC(C)C`, the manual score is 0 (inactive).
For `Cc1cc(N2CCOCC2)n2nc(C)c(-c3ccccc3)c2n1`, the manual score is 0 (inactive).
For `CC1CC(=S)Nc2ccccc2N1Cc1ccccc1` (centres undefined), the manual score was 0 (inactive).
Take `COc1ccccc1C(=O)N1c2ccccc2Sc2ccccc21`: the manual score is -1 (active).
Regarding `Cc1nnc2n(C3CCCCC3)c(=O)c3c4c(sc3n12)COC(C)(C)C4`, the manual score was -1 (active).
Take `Cc1ccc(C(=O)CC(=O)c2cc(Cl)ccc2O)cc1`: the manual score is 0 (inactive).
For the molecule `CS(=O)(=O)Nc1ccc(C2=NN(C(=O)C3CCCCC3)C(c3cccs3)C2)cc1` (centres undefined), the manual score is -1 (active).
In the case of `COc1ccccc1NC(=S)NCCc1ccc(Cl)cc1`, the manual score is 0 (inactive).
On to `O=C(N/N=C/c1c(Cl)cccc1Cl)c1cccc(F)c1`, for which the manual score was 0 (inactive).
The value for `Cc1ccc(-n2ncc3c(SCc4ccccc4)ncnc32)cc1` was 1 (active); that for `Cc1ccc2nsnc2c1NC(=S)NC(=O)c1ccco1` was 1 (active).
Take `O=C(COc1ccccc1Cl)NC(=S)N1CCc2ccccc21`: the manual score was 1 (active).
Consider `c1ccc2c(c1)oc1c(N3CCN(Cc4ccc5c(c4)OCO5)CC3)ncnc12`, for which the manual score is 0 (inactive).
The value for `CCN(CC)c1ccc2c(c1)OC(N)=C(C#N)C2c1cccnc1` (centres undefined) was 3 (inactive).
As to `CCOC(=O)C1CCCN(c2ncnc3c2oc2ccccc23)C1` (centres undefined), the manual score is 0 (inactive).
With `COc1cccc(NC(=O)NC2(C(F)(F)F)Oc3ccccc3O2)c1`, the manual score is 0 (inactive).
Take `CCN(CC)c1ccc2cc(-c3nnc(-c4ccccc4)o3)c(=O)oc2c1`: the manual score was 3 (inactive).
Regarding `Cc1ccc(C(=O)Nc2nc(-c3ccccc3)c(-c3ccccc3)o2)cc1`, the manual score is 1 (active).
Regarding `COC(=O)Cn1c(CN2CCc3ccccc3C2)nc2c1c(=O)n(C)c(=O)n2C`, the manual score is 0 (inactive).
For the molecule `Cc1ccc(-c2c(C)sc(NC(=O)C3C4CCC(O4)C3C(=O)O)c2C(=O)OC(C)C)cc1` (centres undefined), the manual score is 0 (inactive).
The same measure for `CCNC(=S)NNC(=O)c1cccn(Cc2ccc(Cl)cc2)c1=O`: 0 (inactive); for `O=c1c(-c2ccc(Cl)cc2)[n+]([O-])c2ccccc2n1O`: 1 (active); for `COc1cccc2sc(Nc3nc(-c4ccccn4)cs3)nc12`: 1 (active).
The same measure for `CC(C)c1ccc(-c2noc(C3CCCN(S(C)(=O)=O)C3)n2)cc1` (centres undefined): 0 (inactive); for `CCCN1C(=O)/C(=C/c2ccc(N3CCCC3)c(C)c2)NC1=S`: 3 (inactive).
For the molecule `COc1cccc(C(=O)NC(=S)N2CCN(c3ccc(C(F)(F)F)cc3[N+](=O)[O-])CC2)c1`, the manual score was 1 (active).
Consider `CCOC(=O)C1=C(NC(=S)NC(=O)c2ccccc2)c2ccccc2CC1(C)C`, for which the manual score is 0 (inactive).
On to `CCC1=NN(C(=O)c2cccc(Br)c2)C(O)(c2ccc(Br)cc2)C1` (centres undefined), for which the manual score was 1 (active).
As for `CN(C=O)CP(=O)(O)CCN1CCCC1=O`, the manual score is 0 (inactive).
As to `O=C(CSc1ccc(-c2ccco2)nn1)c1ccccc1`, the manual score was 0 (inactive).
As for `CN(CCC#N)C(=O)CSc1ncnc2sc(-c3ccccc3)cc12`, the manual score is 0 (inactive).
`O=C(Nc1nnc(-c2ccc3c(c2)CCCC3)o1)c1ccc(Cl)cc1Cl`: the manual score was 1 (active).
For `O=C(NNC(=S)Nc1ccccc1)c1cccc(Br)c1`, the manual score is 1 (active).
The same measure for `CCCCN(C)CC(O)Cn1cc(/C=C/C(=O)c2cccs2)c2ccccc21` (centres undefined): 3 (inactive); for `CCc1ccc2c(c1)C1(NN=C(c3cccc4ccccc34)S1)C(=O)N2` (centres undefined): 0 (inactive); for `CC(C)c1ccc2occ(-c3nn[nH]n3)c(=O)c2c1`: 0 (inactive).
The same measure for `FC(F)(F)c1cccc(NC(=S)NC2CCCC2)c1`: 0 (inactive); for `O=c1c2c3c(sc2nc2n1CCCCC2)CCCCC3`: 0 (inactive); for `O=C(CCc1ccccc1)NNC(=S)NC(=O)c1ccc(Cl)cc1`: 1 (active).
With `CCOc1ccc2nc(NC(=O)C(CC)Sc3nc(C)cc(=O)[nH]3)sc2c1` (centres undefined), the manual score is -1 (active).
For `COC(=O)c1ccccc1NC(=S)NC(=O)c1ccc(C)cc1`, the manual score is 1 (active).
Consider `O=C(Nc1ccc(F)c(F)c1)NC1CCCCC1`, for which the manual score was 0 (inactive).
The same measure for `Cc1cccc(OCC(=O)NC(=S)N2CCCc3ccccc32)c1`: 1 (active); for `Cc1ccccc1N=Nc1c(C)[nH]n(C(N)=S)c1=O`: 1 (active).
On to `COc1cc2c(cc1NC(=O)COc1ccccc1OC)oc1ccccc12`, for which the manual score is 0 (inactive).
In the case of `CC(C)CCNC(=O)C(C)N(Cc1ccc(F)cc1)C(=O)c1ccc(CN2CCCCC2)o1` (centres undefined), the manual score is 0 (inactive).
Turning to `O=C1CC(C(F)(F)C(F)(F)C(F)(F)F)=Nc2ccccc2N1`, the manual score is 0 (inactive).
The value for `Cc1cccc(NC(=S)NNC(=O)c2csc3c2CCC(C)C3)c1` (centres undefined) was 1 (active); that for `CCc1ccc(/C=C/C(=O)c2cc(Br)ccc(=O)c2O)cc1` was 1 (active); that for `CCCC1COC(Cn2cncn2)(c2ccc(C)cc2)O1` (centres undefined) was 0 (inactive).
As to `Cc1ccc(C2CC2c2n[nH]c(=S)n2-c2ccc(Cl)cc2)cc1` (centres undefined), the manual score was 0 (inactive).
Regarding `Cc1ccc(C(=O)CC(=O)COc2ccc(Cl)cc2)cc1`, the manual score was 0 (inactive).
Turning to `Cc1ccc(-c2csc3ncnc(N4CCN(C(=O)c5ccccc5)CC4)c23)cc1`, the manual score was 0 (inactive).
Consider `OC(c1ccccc1)C1CN(Cc2ccccc2)CCC1(O)c1ccccc1` (centres undefined), for which the manual score is 0 (inactive).
Take `CCCN1C(=O)/C(=C/c2ccc(C)s2)NC1=S`: the manual score was 1 (active).
As to `COC(=O)c1ccc(Cl)c(NC(=O)CN2CCN(C)CC2)c1`, the manual score is 0 (inactive).
The value for `CCCCn1c(=O)nc2n(-c3ccccc3)c3ccccc3cc-2c1=O` was 0 (inactive); that for `Fc1cc(Br)ccc1NC(=S)NCCc1ccccc1` was 0 (inactive).
Turning to `O=C1CC(N2CCN(c3nc4ccccc4s3)CC2)C(=O)N1c1ccc(F)cc1` (centres undefined), the manual score is 0 (inactive).
The same measure for `S=C(Nc1ccccc1Cl)Nc1ccc(Cl)cc1Cl`: 1 (active); for `COC(=O)NC(=S)Nc1ccc(Oc2ccc(Cl)cc2Cl)c(Cl)c1`: 1 (active).
The same measure for `O=C(NCc1cccs1)c1cccnc1C(=O)O`: 0 (inactive).
The same measure for `O=C1/C(=C/c2ccc(N3CCCC3)cc2)NC(=S)N1C1CC1`: 3 (inactive); for `CC(C)Oc1ccc(C2CC(=O)N(c3ccccc3)C2=O)cc1` (centres undefined): 0 (inactive).
Regarding `C=CCN1C(=O)/C(=C2/Sc3ccccc3N2C)SC1=Nc1c(C)n[nH]c1C`, the manual score is 0 (inactive).
The same measure for `O=C(Nc1ccc(N2CCCCC2)c(Cl)c1)c1ncn[nH]1`: 0 (inactive); for `CC(C)(C)NC(=O)C(=O)NNC(=O)c1ccc(C(C)(C)C)cc1`: 1 (active).
For `CCOC(=O)c1cnc(SCC(=O)Nc2nc(C)c(C)s2)nc1N`, the manual score is 0 (inactive).
The value for `Cc1ccc(CNC(=O)Cc2csc(Nc3nc(=S)[nH]c4ccccc34)n2)cc1` was 1 (active).
Take `CCOC(=O)C1=NN(C(=O)c2ccc(C)cc2)C(O)(c2ccc(Cl)cc2)C1` (centres undefined): the manual score was 1 (active).
The same measure for `O=C(N/N=C(\c1ccccc1)c1cccnc1)C(O)(c1ccccc1)c1ccccc1`: -1 (active); for `O=C(COc1ccccc1)NC(=S)Nc1cccc([N+](=O)[O-])c1`: 1 (active).
The value for `O=C(CN1C(=O)c2ccccc2C1=O)Nc1sc2c(c1C(=O)NCC1CCCO1)CCC2` (centres undefined) was 0 (inactive); that for `Cc1ccnc(NC(=S)NC(=O)c2cccs2)c1` was 1 (active); that for `CCCCn1c(-c2csc3c2CCC(C)C3)n[nH]c1=S` (centres undefined) was 1 (active).
The value for `CCc1ccc(-c2nc(CN3CCC(C(=O)NCc4ccco4)CC3)c(C)o2)cc1` was 0 (inactive); that for `CCOc1ccc(C(C)=O)cc1N1C(=O)C2C(C1=O)C1C=CC2C12CC2` (centres undefined) was 0 (inactive).
Regarding `O=C(CCS(=O)NCc1ccccc1)NCc1ccccc1` (centres undefined), the manual score was 0 (inactive).
In the case of `O=C(Nc1ccccc1C(=O)O)c1ccc(NC(=O)c2ccc(Br)o2)cc1`, the manual score is -1 (active).
For `Cc1ccc(C)c(NC(=S)c2nc3ccccc3s2)c1`, the manual score is 1 (active).
With `COc1ccc2nc(/N=C/c3c(C)[nH]n(-c4ccc(C)cc4C)c3=O)sc2c1`, the manual score is 1 (active).
